Hits are enriched below; roughly 1.7% of the tested compounds scored in any of these assays.
GLP-1R agonist: qHTS of GLP-1 Receptor Agonists. 380,000 compounds, 0.007% hits. Potency, µM (titrated, usually from 45.6 µM), without a hit: at the top dose activation, usual class: activators. AID 624172, 2012. HEK293 GLP-1R CRE-luciferase, luminescence, 4-6 h; cells express a hypersensitive GLP-1R form. Glucagon-like peptide 1 receptor (Homo sapiens), P43220; also: % of control where 0% means no effect
Target sequence (P43220 whole entry, looked up): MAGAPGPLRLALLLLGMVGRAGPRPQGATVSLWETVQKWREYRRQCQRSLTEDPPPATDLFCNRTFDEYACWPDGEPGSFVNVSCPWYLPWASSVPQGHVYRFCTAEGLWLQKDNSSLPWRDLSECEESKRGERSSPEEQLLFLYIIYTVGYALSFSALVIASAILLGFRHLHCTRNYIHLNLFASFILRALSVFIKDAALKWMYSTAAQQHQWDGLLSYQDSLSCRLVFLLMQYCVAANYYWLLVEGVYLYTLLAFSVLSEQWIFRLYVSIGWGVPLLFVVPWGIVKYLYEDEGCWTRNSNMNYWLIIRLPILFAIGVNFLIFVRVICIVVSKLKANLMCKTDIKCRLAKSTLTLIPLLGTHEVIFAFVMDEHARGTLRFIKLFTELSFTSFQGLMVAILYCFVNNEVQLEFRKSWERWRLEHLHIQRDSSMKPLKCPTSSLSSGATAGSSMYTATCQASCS
PTHR1 ag: qHTS for PTHR1 Agonists: Primary Screen | HEK293 GP2 PTHR1 cells, GloSensor cAMP luminescence, 1 h | Potency, µM (titrated, usually from 115 µM), inactives show top-dose activation, usual class: activators | 410,000 compounds, 0.075% hits | AID 743266, 2014; also: nearly all actives have a fitted effect of over 55% in size
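HEK-293-derived GP2 cells expressing PTHR1 and a GloSensor cAMP reporter, 3,000/well, plated overnight, given luciferin plus IBMX (each 0.5 mM as added) for 1 h at 37 °C, then compound for 1 h at 37 °C. Luminescence was read after 15 min at room temperature.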
GLP-1R inv ag: qHTS of GLP-1 Receptor Inverse Agonists (Inhibition Mode) | Potency, µM (titrated, usually from 38.3 µM), inactives show top-dose activity change, negative = inhibition, actives largely listed as inhibitors | HEK293 GLP-1R CRE-luciferase, luminescence, 24 h; GLP-1R form is constitutively active | Glucagon-like peptide 1 receptor (Homo sapiens), P43220 | 410,000 compounds, 1.6% hits; also: % is scaled to controls: 0 for no effect and ±100 for the full control effect; nearly all actives have a fitted effect of over 55% in size
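Assay principle: reduced luminescence from a cAMP-responsive reporter in HEK293 cells co-expressing a constitutively active GLP-1R. Conditions: 24 hr compound incubation, 37 deg C, 5% CO2.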
GLP1R cytotox: qHTS of GLP-1 Receptor Inverse Agonists: Cytotox Screen; HEK293 cAMP-luciferase reporter cells, luminescence, 24 h; Potency, µM (highest dose often 38.3 µM), for the others: at the top dose activity change, negative = inhibition, most hits filed as inhibitors; 410,000 compounds, 0.13% hits;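 also: loss of luciferase light is scored as toxicity; % is scaled to controls: 0 for no effect and ±100 for the full control effect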
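To flag toxic compounds, the library was rerun on cells for 24 hr at 37 deg C and 5% CO2. Viability-linked luminescence was captured 12 min after adding luciferase detection reagent.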
An asterisk follows results filed as active; i = inactive; ? = inconclusive; . = no result given; [ ] = remark or other dose. Calls follow the shape of the dose curve; as a rule, active = well fitted curve in the direction sought with a large enough effect; inconclusive = small, poorly fitted or top-dose-only effect, or another doubt; inactive = no such curve, though single readings can be large; an effect the other way counts as inactive or inconclusive. Potency is read from the fitted curve at half-maximal effect.

SMILES | GLP-1R agonist | PTHR1 ag | GLP-1R inv ag | GLP1R cytotox
O=C(NC(=O)N1CCN(c2cccc(Cl)c2)CC1)c1ccc(Cl)cc1 | -16.7% | -49.5% | 3.16µM* | 5.1%
CN1CCN(c2ncnc3c2ncn3[C@H]2CN(Cc3ccc(Cl)cc3)C[C@@H](CO)O2)CC1 | -6.0% | i | 16.0% | 5.5%
CCN(C(=O)CCn1cnc2onc(-c3ccc(F)cc3)c2c1=O)c1ccc(OC)cc1 | . | i | 8.8% | 10.7%
COc1ccccc1C(=O)Nc1ccnn1C1CCN(C/C=C/c2ccc(F)cc2)CC1 | -3.5% | -18.5% | ? | ?
CCOc1ccc(OCCCC(=O)N(C)CC(=O)Nc2ccccc2Br)cc1 | 0.2% | -38.0% | -23.8% | -2.2%
COc1ccc(Nc2c[nH]c(=O)[nH]c2=O)cc1 | -0.9% | -24.7% | 8.1% | -0.3%
COc1ccccc1-c1noc(CCCC(=O)NC2CCCCC2)n1 | 8.3% | i | 18.4% | 7.4%
CCOC(=O)Cc1ccc(NC(=O)Nc2cccc(OCc3cc(=O)n4cc(C)ccc4n3)c2)cc1 | . | i | 1.9% | -9.9%
Cc1c(N(C(=O)c2ccccn2)C2(C(=O)NC3CCCCC3)CCCCC2)c(=O)n(-c2ccccc2)n1C | 3.2% | -19.5% | 5.1% | -2.5%
Cc1[nH]c2ccc(C(=O)OC(C)C(=O)NCc3ccccc3)cc2c1C (configuration not stated) | 8.7% | -26.5% | ? | ?
Cc1cc(C)cc(-n2c(C)nc3cc(C(=O)NCc4ccccc4Cl)ccc32)c1 | . | i | 11.2µM* | ?
Cc1ccc(Cn2c(C(=O)O)c(CNCc3ccc(OC(C)C)cc3)c3ccc(C)cc32)cc1 | -5.5% | -2.6% | 12.6µM* | ?
COCCNC(=S)N/N=C(\C)c1ccc(O)cc1 | 5.4% | i | -21.1% | ?
C=CCSc1nc(-c2ccc(OC)cc2)c(C#N)c(=O)n1CC=C | 19.4% | -24.3% | ? | -24.4%
CO[C@]1(NC(=O)Cc2cccs2)C(=O)N2C(C(=O)O)=CC(COC(N)=O)S[C@H]21 (some centres not stated) | -4.4% | . | . | .
CN(C)CC(C(=O)c1ccccc1)c1ccccc1 (configuration not stated) | -42.0% | -28.4% | 13.0% | 8.91µM*
O=C(NCc1ccc(F)cc1)C(c1ccc(Cl)cc1)N(C(=O)c1csnn1)C1CC1 (configuration not stated) | 6.9% | i | ? | -14.5%
O=C1NC[C@H](c2ccccc2)OC(=O)[C@H](Cc2ccc(F)cc2)C/C=C\C[C@H]1CC(=O)N(CCO)Cc1ccccc1 | -6.1% | i | 5.62µM* | -29.1%
Nc1c(C(=O)O)ccc2c1C(=O)c1ccccc1C2=O | 3.4% | -15.1% | 0.8% | 10µM*
Cc1ccc(S(=O)(=O)N2[C@@H](c3ccc(Br)cc3)C(C(=O)O)=CC[C@H]2c2ccc(Cl)cc2)cc1 | -11.0% | -32.8% | 11.2µM* | -20.2%
COc1ccc(NC(=O)c2nc(SC)ncc2Cl)cc1 | -1.8% | 12.9% | -13.6% | -10.1%
CCOc1cc(/C=N/NC(=O)Cc2ccc(C(F)(F)F)cc2[N+](=O)[O-])c(Br)cc1OC | -8.8% | 28.8%[57.5 µM] | -18.1% | -8.8%
CCCOc1ccc(-c2cn3ccccc3n2)cc1 | -3.2% | -82.1% | 7.08µM* | 11.7%
Cc1cccc(C(=O)NCC(c2ccco2)N2CCc3ccccc32)c1 (configuration not stated) | 16.0% | -22.3% | ? | -8.4%
Cc1ccc(NC(=O)CN2C(=O)C(c3ccc(C)cc3)=NC23CCCCCC3)cc1 | . | 14.9% | 10µM* | -18.7%
SMILES | GLP-1R agonist | PTHR1 ag | GLP-1R inv ag | GLP1R cytotox
COc1cccc(N2C(=O)C(CC(=O)Nc3ccc(F)cc3)N(CCC3=CCCCC3)C2=O)c1 (configuration not stated) | . | i | 10µM* | ?
O=C(OCc1nnc(-c2ccccc2)o1)c1ccc(-n2cnnn2)cc1 | 13.6% | 27.7% | -5.6% | -1.2%
COc1cc(C2Oc3ccccc3C=C2[N+](=O)[O-])cc(OC)c1OC (configuration not stated) | -16.6% | -63.6% | 11.2µM* | -21.4%
O=C(CSc1nc2c([nH]c3ccccc32)c(=O)n1-c1ccc(F)cc1)NCc1ccc(F)cc1 | 1.4% | -4.3% | 11.2% | 1.0%
Cc1ccc(S(=O)(=O)N(C)c2ccc(OCC(=O)NCC3(N(C)C)CCCCC3)cc2)cc1 | 0.1% | i | 11.2µM* | -0.3%
C/C(=N\NC(=S)Nc1cccc(C)c1)c1cc2ccccc2o1 | 15.3% | -12.0% | 9.2%[7.66 µM] | ?
O=C1c2ccccc2C2=Nc3ccccc3SC(c3cccc(F)c3)C12 (configuration not stated) | -5.3% | -24.7% | ? | 7.94µM*
COc1cc(C2C(C#N)=C(N)N(Nc3ccccc3)C3=C2C(=O)CC(C)(C)C3)ccc1OCc1cccc(F)c1 (configuration not stated) | -13.5% | i | 5.62µM* | -7.4%
CC(=O)O[C@H]1C[C@@H]2CC[C@@H]3[C@H](CC[C@]4(C)[C@H](OC(C)=O)[C@@H](N5CC[N+](C)(C)CC5)C[C@@H]34)[C@@]2(C)C[C@@H]1N1CC[N+](C)(C)CC1 | -3.5% | . | . | .
Cc1cc(C(=O)N2CCc3c([nH]c4ccccc34)C2c2c(F)cccc2Cl)no1 (configuration not stated) | -4.9% | i | 10µM* | -10.7%
CCc1ccc(NC(=O)c2ccc3c(c2)c(C)c(C)n3Cc2ccccc2)cc1 | . | i | ? | -17.8%
CC(C)CC(NC(=O)CNC(=O)C(Cc1ccc(O)cc1)NC(=O)C(CO)NC(=O)C(Cc1c[nH]c2ccccc12)NC(=O)C(Cc1cnc[nH]1)NC(=O)C1CCC(=O)N1)C(=O)NC(CCCN=C(N)N)C(=O)N1CCCC1C(=O)NCC(N)=O (configuration not stated) | -2.6% | . | . | .
Cc1ccc(CN2CCN(c3ccccc3)CC2)o1 | 12.6% | i | -12.5% | -4.8%
Fc1ccc(C2CC(c3ccco3)=NN2c2ccccc2)cc1 (configuration not stated) | 0.8% | -14.2% | 6.31µM* | 109.9%
C=CCNc1nc(NCc2ccc(NC(C)=O)cc2)c2sc(-c3ccccc3)cc2n1 | -9.5% | -10.9% | ? | ?
CCN(CC)CCCN(Cc1cc2cc(OC)ccc2[nH]c1=O)C(=O)Nc1ccc(F)cc1 | 14.1% | i | 4.47µM* | -18.4%
O=C(c1ccccc1NS(=O)(=O)c1cccc([N+](=O)[O-])c1)N1CCOCC1 | 8.4% | i | -8.2% | -6.5%
Cc1csc(NC(=S)NC(=O)c2ccccc2)n1 | 8.2% | -13.4% | 3.55µM* | ?
COc1cc(C2NC(=O)c3ccccc3O2)cc(OC)c1OC (configuration not stated) | -4.0% | -15.8% | 0.3% | 4.3%
O=C(Nc1cccc([N+](=O)[O-])c1)NC1CCCCCCC1 | 4.4% | -25.8% | 10µM* | -5.7%
O=C(Cn1c(=O)nc(-c2ccccc2)c2ccccc21)NCCc1ccccc1 | . | i | 6.3% | 5.8%
CSC[C@H]1CN(CCc2ccccc2)C(=O)[C@@H]1CC(=O)Nc1ccc(Br)cc1 | 4.6% | -33.2% | 10µM* | -13.4%
CN(Cc1ccccc1)C(=O)c1ccc2c(c1)N(Cc1ccccc1F)C(=O)c1ccccc1S2(=O)=O | -1.5% | -43.1% | -18.4% | -3.3%
Cc1ccc(NS(=O)(=O)c2ccc3nc(-c4ccccc4)[nH]c3c2)cc1Cl | -5.1% | -90.5% | 10µM* | -13.8%
CCc1ccc(CNC(=O)c2ccc3c(c2)c(C)c(C)n3Cc2ccccc2)cc1 | . | i | 10µM* | 1.9%

Source: PubChem
